Compound activity as filed in PubChem BioAssay.
TTR transcr act = TTR transcription activators in neuroblastoma reporter cells, primary screen, cell-based, luminescence, SH-SY5Y, TTR promoter Gaussia luciferase. activation, % at 16.7 µM. 100% = recombinant luciferase protein wells. 1.3% of 92,000 active;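 active means activation above the mean of all tested compounds plus 3 SD, cut at about 9.5% in these data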;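 further: cells exposed to compounds for one day before reading; 0% = median of all test compound wells on the plate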
HuH7 TTR inh = TTR promoter reporter inhibitors in hepatoma cells, counter-screen for TTR transcription activator project, cell-based, luminescence, HuH7 hepatoma | shares compounds with TTR transcr act | HuH7 TTR promoter-Gaussia luciferase reporter | 4% of 1,100 active | inhibition, % at 16.7 µM;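 active means average inhibition above the solvent-only control wells' mean plus 3 SD, cut at about 15% in these data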;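 further: 0% = cells with DMSO only and 100% = cells with inhibitor control FD; inhibitors lower well luminescence so higher value means more inhibition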
TTR act confirm = TTR transcription activators, retest, confirmation, cell-based, luminescence, SH-SY5Y, triplicate. shares compounds with TTR transcr act. SHSY5Y TTR promoter Gaussia luciferase; 100% = purified Lucia enzyme wells, no cells. activation, % at 16.7 µM. 1,100 tested, under 10 active;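 active means mean activation above a set limit taken from the earlier primary screen, cut at about 11% in these data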;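 further: 0% = DMSO-treated cells and 100% = recombinant Lucia luciferase without cells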
An asterisk follows results filed as active. The sample as a whole holds a higher share of hits than the screen did.

SMILES	TTR transcr act	others
COc1ccc(-c2noc3c2-c2nc(C(C)C)sc2CC3)cc1	4
COc1cccc(CN2CCN(S(=O)(=O)c3ccccc3)CC2)c1OC	8
CCCCOc1ncnc2c1[nH]c1ccc(OC)cc12	3
C[C@@H]1CCC(=O)N(CC[C@H](N=[N+]=[N-])c2ccccc2)CC1	10*	HuH7 TTR inh=-7;TTR act confirm=1
CCCCc1cc(=O)oc2cc(OCC(=O)NCCN3CCOCC3)c(Cl)cc12	11*	HuH7 TTR inh=-25;TTR act confirm=2
CCN(c1ccccc1)S(=O)(=O)c1ccc(Cl)c(NC(=O)CNCc2ccccc2OC)c1	1
Cc1cc(OCC(=O)Nc2ccncc2)c(C)cc1Br	-1
Cc1cc(NC(=O)CCC(=O)N(Cc2ccco2)C2(C(=O)NC3CCCC3)CCCCC2C)no1 (stereo not drawn)	0
CCOC(=O)c1cnc2c(-c3ccccc3)cnn2c1C	13*	HuH7 TTR inh=-2;TTR act confirm=4
O=C1C(=Cc2ccco2)CCCC1=Cc1ccco1	-1
O=C1CN(C(=O)CSc2nc3ccccc3c(=O)n2Cc2ccc(F)cc2)c2ccccc2N1	-1
O=C(NCCCCNC(=O)c1c(Cl)cccc1Cl)c1c(Cl)cccc1Cl	-2
Cc1[nH]c2ccccc2c1C(c1ccncc1)N1CCN(c2ccccc2F)CC1 (stereo not drawn)	2
COc1ccccc1N1CCN(C(=O)CSc2nc3ccccc3nc2N2CCC(C)CC2)CC1	-1
CCOC(=O)/C(C)=N/NC(=O)c1cccc([N+](=O)[O-])c1	1
Cc1cccc(-n2cnc(C(=O)NNC(=S)Nc3ccc(Cl)cc3)c2)n1	-3
COCC(C)NC(=O)Cn1c(SCc2ccccc2)nc2ccccc21 (stereo not drawn)	1
COc1cnc(-c2ccccc2)c(-c2ccccc2)n1	-3
O=C(NC1CCCCCC1)c1cccc(S(=O)(=O)N2CCOCC2)c1	3
CC(C)N1CCCCC(NC(=O)c2ccccc2)C1=O (stereo not drawn)	1
COc1ccc(CCNC(=O)c2ccc(-c3ccc([N+](=O)[O-])cc3Cl)o2)cc1OC	-2
COc1ccc(C2=NO[C@@H]3[C@@H]4C[C@@H]([C@H]5C(=O)N(C)C(=O)[C@@H]45)[C@H]23)cc1	-2
Cn1nc(CC(=O)NC2CCCCCC2)c2ccccc2c1=O	1
Cc1ccc(C(=O)O)cc1-c1ccc(/C=C2/NC(=O)N(c3ccccc3)C2=O)o1	-1
COc1cccc(NC(=O)N(C2CCCCC2)C(C)c2cccs2)c1 (stereo not drawn)	13*	HuH7 TTR inh=-11;TTR act confirm=-1
SMILES	TTR transcr act	others
O=C(Nc1nnc(-c2ccccc2)o1)c1nc2ccccc2s1	15*	HuH7 TTR inh=-12;TTR act confirm=2
Cc1c(Cl)cccc1NC(=S)N(Cc1cccs1)C1CCCC1	4
CCCCCCCCCCCCC(=O)CCCCC(=O)O	-1
CC(=O)N(C)c1ccc(N=Nc2c(C)[nH]n(-c3ccccc3)c2=O)cc1	11*	HuH7 TTR inh=-4;TTR act confirm=0
CCN1C(=O)[C@H]2[C@@H](c3ccc(OC)cc3)N3C(=O)CN(Cc4ccccc4)C(=O)[C@@]3(Cc3ccccc3)[C@H]2C1=O	5
CCOCCn1c(CN2CCc3ccccc3C2)nc2c1c(=O)n(C)c(=O)n2C	13*	HuH7 TTR inh=2;TTR act confirm=0
Cc1nn(-c2ccccc2)c(Cl)c1C(=O)NCC(C)C	8
Cc1nc(SCCC(C)C)c([N+](=O)[O-])[nH]1	-1
Cc1ccc(S(=O)(=O)N(C)C)cc1NC(=S)NCc1ccco1	1
CCCOC(=O)c1ccc(NC(=O)c2cc(Cl)ccc2OC)cc1	0
COc1ccc(C(=O)NCC(=O)OCC(=O)NCCC2=CCCCC2)cc1	0
CC1(C(=O)NS(=O)(=O)c2cccc(C#N)c2)CCN1C(=O)c1ccco1 (stereo not drawn)	1
COC(=O)c1ccc(NC(=O)C[n+]2ccccc2)cc1	10*	HuH7 TTR inh=-13;TTR act confirm=2
CC(C)c1ccc(NC2CCCN(C(=O)c3cccs3)C2)cc1 (stereo not drawn)	11*	HuH7 TTR inh=-5;TTR act confirm=-1
COc1ccc(N2CCN(C(=O)c3ccncc3)CC2)cc1	-1
C/C(=N\NC(=O)c1ccc(N(C)C)cc1)c1cccnc1	0
CCC(CO)Oc1cc(NCc2ccc(F)cc2)c2ncn(C(C)C)c2c1 (stereo not drawn)	-4
COc1ccc(C(Nc2ccccn2)c2c(NC(=O)c3ccco3)sc(C)c2C)cc1OC (stereo not drawn)	7
Nc1c(C(=O)N/N=C/c2ccc(OCc3ccccc3)cc2)cnn1-c1ccccc1	-2
CCn1c(-c2cc(C3CC3)nc3ccccc23)n[nH]c1=S	0
CC[C@H]1/C(=C/c2ccccc2)N2C(=O)C[C@H](c3ccccc3)N=C2N1C	3
Cc1nc(SCc2ccccc2)c([N+](=O)[O-])[nH]1	-2
COc1ccc2c(Cl)c(C(=O)NN3CCN(C)CC3)sc2c1	4
Cc1cc(C(=O)NCCCN2CCOCC2)n(-c2ccccc2)n1	17*	HuH7 TTR inh=-3;TTR act confirm=0
CCOC(=O)C1=CCN(S(=O)(=O)c2ccc(Cl)cc2)C1c1ccc(Cl)c(Cl)c1 (stereo not drawn)	-1
SMILES	TTR transcr act	others
Cc1ccc(C(=O)Nc2ccc3c(c2)CCC3)cc1	0
Oc1ccc(Nc2ncnc3c2oc2ccccc23)cc1	0
CCOC(=O)c1sc(N(Cc2ccccc2)C(=O)COC(=O)c2ccccc2O)nc1C	13*	HuH7 TTR inh=-14;TTR act confirm=1
COC(=O)[C@H](CCSC)NC(=O)NCCc1ccc(F)cc1	1
O=c1c2c3c(sc2n2c(=S)[nH]nc2n1-c1ccccc1)CCC3	1
COC(=O)C1=C(C)NC(=S)N(C(C)=O)C1c1ccccc1 (stereo not drawn)	-5
CCOc1ccc(C(C(=O)NC2CCCCC2)N(CCOC)C(=O)c2snc(C(N)=O)c2N)cc1 (stereo not drawn)	0
CCc1nc(SCC(=O)Nc2ccc(C(=O)O)cc2)n[nH]1	0
COc1ccc(CNC(=O)CN2C(=O)CC(c3ccccc3)=Nc3ccccc32)cc1	-1
O=C(COC(=O)/C=C/c1ccc(F)cc1)NC1CCCCCC1	10*	HuH7 TTR inh=-7;TTR act confirm=0
CC1CCc2c(sc3ncnc(N4CCOCC4)c23)C1 (stereo not drawn)	-1
COc1ccc(CNc2ncnc3cc(Cl)ccc23)cc1	-2
CCN1CCN(c2nc3sc4c(c3c3ncnn23)CC(C)CC4)CC1 (stereo not drawn)	11*	HuH7 TTR inh=-31;TTR act confirm=0
CC(C)N1CCCCC(NC(=O)c2ccc(Br)cc2)C1=O (stereo not drawn)	2
Brc1ccc(-c2noc3c2-c2nc(C4CCCCC4)sc2CC3)cc1	14*	HuH7 TTR inh=-4;TTR act confirm=0
COc1ccc(S(=O)(=O)N2CCOCC2)cc1C(=O)Nc1cccc(C(=O)NC2CC2)c1	13*	HuH7 TTR inh=-8;TTR act confirm=2
CCOCCCNC(=O)CCNC(=O)c1cc(OC)c(OC)c(OC)c1	-1
CCCC(CCC(=O)Nc1nccs1)C(=O)O (stereo not drawn)	-1
Cc1cc(SCC(=O)c2cc3ccccc3o2)nc2ccccc12	0
COc1cc(/C=N/NC(=O)c2ccccc2Cl)ccc1Oc1ccc([N+](=O)[O-])cn1	-2
COC(=O)[C@H](CCSC)NC(=O)Nc1ccc(C(C)C)cc1	-1
